For 12 compounds, z-score and composite z-score results are on record in PubChem BioAssay.

Assay [1] can be described thus: optical density shifts of acrAB sulA E. coli – strain DRC41, OD650, 48 h, E. coli filamentation inducer project, primary screen (AID 1152).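 Note: E. coli MC1000 strain DRC41 lacking acrAB efflux pump and sulA.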 Particulars: higher = more signal, called active from +8 up or from −8 down.
The nature of assay [2]: probe aLefty1 binding on compound microarray – biochemical, small-molecule microarray, 635/667 nm fluorescence, primary screen (AID 1153).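 Note: score merges spot fluorescence with signal-to-noise ratio from the scanned slide images.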 Particulars: higher = more signal.
A short description of assay [3]: plasmodial surface anion channel blockers, osmotic lysis – cell-based, P. falciparum Indochina, OD700, 1 h, primary screen (AID 1154). The note with it: P. falciparum Indochina infected RBC osmotic lysis, higher = more signal, called active from +8 up or from −8 down.
Assay [4] is described as follows: plasmodial surface anion channel blockers, osmotic lysis – cell-based, P. falciparum Indochina, OD700, 2 h, primary screen (AID 1155).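 Note: lysis reports solute entry through the parasite surface anion channel PSAC.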 The note with it: P. falciparum Indochina infected erythrocytes, higher = more signal, called active from +8 up or from −8 down.
A short description of assay [5]: changes in parasitized red cell lysis, either direction – P. falciparum Indochina, OD700, 3 h, PSAC antagonist project, primary screen (AID 1156). Particulars: P. falciparum-infected erythrocytes, osmotic lysis, higher = more signal, called active from +8 up or from −8 down.
The nature of assay [6]: plasmodial surface anion channel blockers, osmotic lysis – cell-based, P. falciparum Indochina, OD700, 18 h, primary screen (AID 1157). Particulars: P. falciparum Indochina infected erythrocytes, osmotic lysis OD700, 18 h; higher = more signal, called active from +8 up or from −8 down.
Assay [7] is described as follows: S6 kinase pathway phospho-S6 level changes – cell-based, A549, cytoblot, luminescence, serum-stimulated, primary screen (AID 1158).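 Note: serum-stimulated A549 lung adenocarcinoma cells; signal is phosphorylated S6 detected by cytoblot immunostaining with HRP secondary.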 The note with it: 5 h, higher = more signal.
Assay [8] concerns the target NADPH oxidase 2 (Homo sapiens) (UniProt P04839). The assay is described as follows: compounds shifting NOX2 Amplex Red fluorescence – cell-based, HEK293-NOX2, PMA-stimulated, NOX inhibitor project, primary screen (AID 1159). Note: test concentration not given here. Particulars: 45 min, higher = more signal, called active from +8 up or from −8 down.
The target in assay [9] is NADPH oxidase 4 (Homo sapiens) (UniProt Q9NPH5). The assay is described as follows: compounds shifting NOX4 Amplex Red fluorescence – cell-based, HEK293-NOX4, tetracycline-induced, NOX inhibitor project, primary screen (AID 1160). The note with it: HEK293-NOX4, Amplex Red H2O2 fluorescence, 45 min; higher = more signal, called active from +8 up or from −8 down.
Chain of NADPH oxidase 4 (Homo sapiens) (Q9NPH5 whole entry, looked up): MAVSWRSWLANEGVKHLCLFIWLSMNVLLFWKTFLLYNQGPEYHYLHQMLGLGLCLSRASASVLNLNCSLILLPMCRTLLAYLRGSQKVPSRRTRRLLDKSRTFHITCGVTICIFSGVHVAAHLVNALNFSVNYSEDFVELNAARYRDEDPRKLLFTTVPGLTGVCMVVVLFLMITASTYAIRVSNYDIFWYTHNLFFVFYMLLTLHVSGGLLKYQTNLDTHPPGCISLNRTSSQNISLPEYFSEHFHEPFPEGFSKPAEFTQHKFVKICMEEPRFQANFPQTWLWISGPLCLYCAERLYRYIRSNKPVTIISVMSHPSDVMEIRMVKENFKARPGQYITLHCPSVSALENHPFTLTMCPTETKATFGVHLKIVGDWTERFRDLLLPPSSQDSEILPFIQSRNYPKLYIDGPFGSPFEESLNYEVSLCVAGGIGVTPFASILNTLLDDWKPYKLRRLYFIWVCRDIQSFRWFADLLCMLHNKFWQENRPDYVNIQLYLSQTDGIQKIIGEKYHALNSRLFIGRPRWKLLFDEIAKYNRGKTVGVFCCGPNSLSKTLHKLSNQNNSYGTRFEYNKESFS
For assay [10], the target named is NADPH oxidase 5 (Homo sapiens) (UniProt Q96PH1). The assay is described as follows: compounds shifting NOX5 Amplex Red fluorescence – cell-based, HEK293-NOX5, NOX inhibitor project, primary screen (AID 1161). The note with it: HEK293-NOX5, ionomycin, 45 min, higher = more signal.
Chain of NADPH oxidase 5 (Homo sapiens) (Q96PH1 whole entry, looked up): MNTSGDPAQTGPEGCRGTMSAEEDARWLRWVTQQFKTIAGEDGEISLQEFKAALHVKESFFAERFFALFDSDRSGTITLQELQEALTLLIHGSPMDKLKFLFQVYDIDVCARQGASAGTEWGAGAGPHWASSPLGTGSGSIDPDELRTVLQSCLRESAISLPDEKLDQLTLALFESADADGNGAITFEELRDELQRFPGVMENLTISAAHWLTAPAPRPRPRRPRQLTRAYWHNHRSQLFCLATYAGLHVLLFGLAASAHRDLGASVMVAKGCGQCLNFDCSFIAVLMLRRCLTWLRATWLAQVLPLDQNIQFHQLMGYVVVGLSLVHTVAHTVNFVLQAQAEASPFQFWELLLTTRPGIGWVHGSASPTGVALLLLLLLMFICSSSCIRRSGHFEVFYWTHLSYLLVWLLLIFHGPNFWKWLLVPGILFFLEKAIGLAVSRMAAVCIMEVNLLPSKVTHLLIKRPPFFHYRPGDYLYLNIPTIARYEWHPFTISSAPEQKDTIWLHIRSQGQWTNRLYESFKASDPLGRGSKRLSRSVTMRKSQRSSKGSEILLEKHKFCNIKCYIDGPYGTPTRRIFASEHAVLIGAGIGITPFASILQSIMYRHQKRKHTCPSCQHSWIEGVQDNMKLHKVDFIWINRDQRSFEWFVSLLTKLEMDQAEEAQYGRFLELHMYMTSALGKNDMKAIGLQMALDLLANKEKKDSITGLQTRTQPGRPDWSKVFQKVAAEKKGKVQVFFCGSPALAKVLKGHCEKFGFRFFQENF

Each structure is given as a SMILES string. The source made the active and inactive calls.

Chain of NADPH oxidase 2 (Homo sapiens) (P04839 whole entry, looked up): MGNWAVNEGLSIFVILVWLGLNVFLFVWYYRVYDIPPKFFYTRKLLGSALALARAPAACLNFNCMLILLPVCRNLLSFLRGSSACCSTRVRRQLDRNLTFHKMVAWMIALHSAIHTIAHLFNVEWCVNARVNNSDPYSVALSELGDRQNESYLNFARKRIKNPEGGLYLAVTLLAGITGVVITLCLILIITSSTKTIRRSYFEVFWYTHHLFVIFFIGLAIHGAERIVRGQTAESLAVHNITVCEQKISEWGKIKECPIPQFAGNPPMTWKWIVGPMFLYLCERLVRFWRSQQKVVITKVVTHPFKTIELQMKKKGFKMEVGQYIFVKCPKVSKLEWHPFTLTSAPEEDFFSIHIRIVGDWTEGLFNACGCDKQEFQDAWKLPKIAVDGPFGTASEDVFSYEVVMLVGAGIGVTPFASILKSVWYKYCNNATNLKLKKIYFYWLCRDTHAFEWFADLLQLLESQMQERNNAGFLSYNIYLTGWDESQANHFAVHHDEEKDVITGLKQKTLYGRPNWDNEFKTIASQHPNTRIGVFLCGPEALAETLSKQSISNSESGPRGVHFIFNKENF

For `COc1ccc(C(O)C2C=CC3C(=O)N(c4ccccc4)C(=O)C3N2Nc2ccc([N+](=O)[O-])cc2)cc1` (stereo not given), the z-score is -1.35 (inactive) in [1]; 14.3 (active) in [3]; 2.49 (inactive) in assay [4]; 0.547 (inactive) in assay [5]; 1.24 (inactive) in [6]; -0.727 in [7]. For the same compound, the figures for the z-score in assay [8], in assay [9] and in assay [10] were -0.897 (inactive), -2.79 (inactive) and -2.72, respectively. The same compound yielded a composite z-score in [2] of 0.987.
Consider `COCCOC(=O)N1C(=O)[C@@]2(c3cc(C#CCC(C(=O)OC)C(=O)OC)ccc31)[C@H](C(=O)N1CCc3cc(OC)c(OC)cc3C1)[C@H]1C(=O)O[C@H](c3ccccc3)[C@H](c3ccccc3)N1[C@@H]2c1ccc(OCCO)cc1`, for which the z-score in [1] is -0.763 (inactive); in assay [3], 9.36 (active); in assay [4], 2.73 (inactive); in assay [5], 0.57 (inactive); in [6] it was 1.67 (inactive); in [7] it was -0.37. The results for the z-score in assay [8], in assay [9] and in assay [10] were 1.98 (inactive), 1.19 (inactive) and 1.42, respectively. In addition, in assay [2], the composite z-score was 0.54.
As to `COC(=O)C(CC#Cc1ccc2c(c1)[C@]1(C(=O)N2)[C@H](C(=O)N2CCN(c3ncccn3)CC2)[C@H]2C(=O)O[C@H](c3ccccc3)[C@H](c3ccccc3)N2[C@@H]1c1ccc(OCCO)cc1)C(=O)OC`, the z-score is 0.454 (inactive) in assay [1]; 11 (active) in assay [3]; 2.86 (inactive) in assay [4]; 1.03 (inactive) in assay [5]; 1.4 (inactive) in assay [6]; 0.311 in assay [7]. Also, the z-score is 1.36 (inactive) in [8], 0.504 (inactive) in [9] and 1.53 in assay [10]. The same compound came in with a composite z-score in assay [2] of 0.2.
On to `COC(=O)c1cn(C[C@@H](Cc2ccccc2)NC(=O)N[C@H](CO)CCc2oc(C(C)=O)c(C(=O)OC)c2C(=O)OC)nn1`, for which the z-score in [1] is 0.555 (inactive); in [3] it was 14.3 (active); in assay [4] it was 2.29 (inactive); in assay [5], 1.08 (inactive); in assay [6], 0.872 (inactive); in assay [7], 0.419. Besides, the z-score is 0.744 (inactive) in [8], 1.01 (inactive) in assay [9] and 1.84 in assay [10]. In assay [2], this compound gave a composite z-score of 0.238.
Consider `COC(=O)[C@@]1(Cc2ccccc2N=[N+]=[N-])N=C(c2ccc(OCCCO)cc2)O[C@H]1c1ccccc1N=[N+]=[N-]`, for which the z-score is 1.24 (inactive) in assay [1]; 24.9 (active) in [3]; 13.3 (active) in [4]; 0.531 (inactive) in assay [5]; 3.93 (inactive) in assay [6]; 0.342 in assay [7]. The z-score in assay [8] is -1.58 (inactive); in assay [9], 0.802 (inactive); in [10], -0.833. Also, the composite z-score in assay [2] is 0.373.
For the compound `Cc1ccc(S[C@]2(C(=O)O)CC(=O)N(Cc3cc(C(F)(F)F)cc(C(F)(F)F)c3)[C@@H]2c2ccc(CO)cc2)cc1`, the z-score was -1.21 (inactive) in assay [1]; 2.76 (inactive) in assay [3]; 1.01 (inactive) in assay [4]; 1.44 (inactive) in assay [5]; 0.769 (inactive) in [6]; -0.482 in assay [7]. Further, the z-score in [8] is 0.86 (inactive); in assay [9], -0.271 (inactive); in [10] it was 0.0502. Besides, the composite z-score in [2] was -0.239.
On to `O=C1C2C=CC(C(O)c3ccc(F)cc3)N(n3cnnc3)C2C(=O)N1Cc1ccccc1` (stereo not given), for which the z-score is -0.792 (inactive) in assay [1]; 0.138 (inactive) in assay [3]; -0.995 (inactive) in [4]; 0.987 (inactive) in assay [5]; -2.02 (inactive) in assay [6]; 1.2 in assay [7]. Besides, the z-score was -3.1 (inactive) in [8], -1.12 (inactive) in [9] and -4.43 in assay [10]. Besides, in assay [2], the composite z-score was determined as 0.041.
As for `CCCNC(=O)[C@@]1(c2ccc([N+](=O)[O-])cc2)CC(=O)N(C2CCCCC2)[C@@H]1c1ccc(CO)cc1`, the z-score in [1] is 0.774 (inactive); in [3] it was 2.1 (inactive); in assay [4], 1.01 (inactive); in [5], 1.21 (inactive); in assay [6], 0.988 (inactive); in [7], -0.002. Besides, the z-score in assay [8] was 0.325 (inactive); in assay [9] it was 0.901 (inactive); in [10], 0.877. Moreover, the composite z-score in assay [2] is 0.062.
For `CC(C)C(=C=CC[C@H](O)c1ccc(OCCO)cc1)C[C@H](O)c1ccccn1`, the z-score in [1] is 0.839 (inactive); in [3] it was 11.3 (active); in assay [4], 2.04 (inactive); in [5], 1.11 (inactive); in assay [6], 0.945 (inactive); in [7] it was 0.439. For the same compound, the z-score is 1.66 (inactive) in assay [8], 0.926 (inactive) in assay [9] and -1.03 in assay [10]. In addition, the composite z-score in [2] is -0.191.
In the case of `COCCOC(=O)N1C(=O)[C@@]2(c3cc(C#CCCO)ccc31)[C@H](C(=O)Nc1nc3ccccc3s1)[C@H]1C(=O)O[C@H](c3ccccc3)[C@H](c3ccccc3)N1[C@@H]2c1ccccc1OCCO`, the z-score in assay [1] was -0.348 (inactive); in assay [3], 5.19 (inactive); in [4] it was 1.86 (inactive); in assay [5], 0.286 (inactive); in assay [6], 1.36 (inactive); in assay [7], -0.331. Also, the figures for the z-score in assay [8], in [9] and in assay [10] were 1.89 (inactive), -0.9 (inactive) and 0.501, respectively. In assay [2], this compound returned a composite z-score of 1.28.
For `COc1ccc([Si](C)(C)[C@@H]2[C@@H](CC(=O)N(CCO)Cc3ccccc3)O[C@]3(C(=O)N(Cc4cccc(N5CCOC5=O)c4)c4ccccc43)[C@H]2C)cc1`, the z-score in assay [1] was -0.179 (inactive); in assay [3] it was 5.73 (inactive); in [4], 1.14 (inactive); in assay [5] it was -0.0706 (inactive); in [6], 0.843 (inactive); in [7] it was 0.475. The z-score is 1.08 (inactive) in [8], 1.35 (inactive) in [9] and 1.75 in assay [10]. Also, the composite z-score in [2] is 0.677.
For the compound `O=C(CS)NCCCCCCNC(=O)[C@H]1C[C@H]2C(=O)N[C@@H](Cc3ccccc3)C(=O)N2[C@H]1c1ccc(O)cc1`, the z-score in assay [1] was -0.558 (inactive); in assay [3], 8.58 (active); in [4], 1.21 (inactive); in assay [5], -0.177 (inactive); in assay [6], 0.767 (inactive); in assay [7], -0.0427. Moreover, the z-score in [8] was 0.593 (inactive); in assay [9], -0.0574 (inactive); in assay [10] it was 1.08. For the same compound, in [2], the composite z-score was -0.54.
